The text below walks through data of PubChem BioAssay (NCI).

Values joined by “and” are separate entries in the source; they are usually repeats but may differ in a detail not shown here. Identical values can stand only once. Compounds without any hit were thinned out: in the full panel of roughly 83,000, 20% have a hit.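 For each line, cells grew in 96-well plates with the test compound present at a single concentration for 48 hours.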 Unmarked numbers belong to inactive results. Active and inactive are the calls of the source. Rule for the calls: active = growth percent below 10; inactive = the rest.

What all share (test): NCI-60 one-dose screen, 48 h (100 = growth as untreated, 0 = no growth, -100 = all killed)
Holding throughout (settings): 10 µM unless noted

Assay [1] concerns T-47D breast.
Assay [2] deals with BT-549 breast.
Assay [3] concerns MDA-MB-435 melanoma.
For assay [4], the system named is SW-620 colon.
Assay [5] has as its system MCF7 breast.
Assay [6] concerns HCT-116 colon.
In assay [7] the test system is HCC-2998 colon.
In assay [8] the test system is KM12 colon.

Consider `COc1cc(Nc2nc3ccccc3cc2C(=O)Nc2ccc(F)c(F)c2)cc(OC)c1OC`, for which the growth is 9.25% (active) in assay [1]; 55.5% in assay [2]; 19.7% in assay [3]; 23% in assay [4]; 12.8% in assay [5]; 6.91% (active) in assay [6]. Also, the values for the growth in assay [7] and in assay [8] were 45.3% and 20%, respectively.
As to `COc1ccc(-c2cc(-c3cc(OC)c(OC)c(OC)c3)c(C#N)c(=O)n2CCCCC(=O)O)cc1`, the growth in assay [1] is 72.6%; in assay [2], 102%; in assay [3] it was 80.2%; in assay [4], 98%; in assay [5], 93.2%; in assay [6], 94.1%. Besides, the growth in assay [7] is 105%; in assay [8], 94.6%.
Turning to `Cc1ccc(Cl)cc1N1CCN(C(=O)[C@@H]2C[C@@H]2c2ccc(F)cc2)CC1`, the growth in assay [1] was 83.4%; in assay [2], 97.6%; in assay [3], 97.6%; in assay [4], 101%; in assay [5] it was 90.6%; in assay [6], 68.8%. Moreover, the growth in assay [7] is 98.8%; in assay [8] it was 85.1%.
As for `CCCCC1=C(Br)C(=O)c2nc(C)ccc2C1=O`, the growth was 65.7% in assay [1]; 90% in assay [2]; 102% in assay [3]; 60.2% in assay [4]; 82.1% in assay [5]; 42.7% in assay [6]. Moreover, the values for the growth in assay [7] and in assay [8] were 108% and 98.7%, respectively.
`Nc1ccc(/C=N/Nc2ccnc3c(N)cccc23)c2cccnc12`: the growth in assay [1] was -39.5% (active); in assay [2] it was -37.2% (active); in assay [3] it was -84.1% (active); in assay [4], -28.3% (active); in assay [5], -47.1% (active); in assay [6], -93.1% (active). The growth is 41.5% in assay [7] and 0.438% (active) in assay [8].
In the case of `NNCCc1ccccc1`, the growth in assay [1] is 106% and 95.2%; in assay [2] it was 103% and 107%; in assay [3], 109% and 97.2%; in assay [4], 106% and 94.6%; in assay [5], 98.5% and 86.6%; in assay [6] it was 103% and 93.5%. The growth in assay [7] was 110% and 98.5%; in assay [8] it was 111% and 99.5%.
Regarding `CN(C)CCCn1c2c(c3ccc(N4CCNCC4)cc3c1=O)C(=O)c1ccccc1-2`, the growth in assay [1] was 44%; in assay [2] it was 54.2%; in assay [3], 20%; in assay [4], -21.6% (active); in assay [5] it was -28.2% (active); in assay [6], -89.1% (active). Further, the growth in assay [7] was -68.9% (active); in assay [8], -32.1% (active).
In the case of `COc1cc(/C=C(/c2ccccc2)[N+](=O)[O-])c(OC)c2c1OCO2`, the growth in assay [1] is -55.9% (active); in assay [2], -84.4% (active); in assay [3], -23% (active); in assay [4], -40.5% (active); in assay [5], -36.4% (active); in assay [6], -86.4% (active). Further, the growth in assay [7] was -91% (active); in assay [8] it was -50.8% (active).
In the case of `[2H]C([2H])([2H])Oc1cc(F)ccc1/C=C/C(=O)/C=C(/C=C/c1ccc(F)cc1OC([2H])([2H])[2H])OB(F)F`, the growth in assay [1] was 33.1%; in assay [2] it was 36.8%; in assay [3], 16.5%; in assay [4] it was 22.3%; in assay [5], 20.1%; in assay [6] it was -11.1% (active). Besides, the growth in assay [7] is 56%; in assay [8], 61.6%.
For `COc1ccc(S(=O)(=O)Nc2cc(Sc3cccc4cccnc34)c(O)c3ccccc23)cc1`, the growth is -30.9% (active) in assay [1]; 27.7% in assay [2]; 16.4% in assay [3]; -59.2% (active) in assay [4]; -50.5% (active) in assay [5]; -36.8% (active) in assay [6]. The growth in assay [7] is 38.6%; in assay [8] it was 20.3%.
Take `O=C1c2cccc3cccc(c23)C(=O)N1N1C(=O)c2cccc3c(N4CCNCC4)ccc(c23)C1=O`: the growth in assay [1] was 93.6%; in assay [2], 89.8%; in assay [3], 99.9%; in assay [4] it was 78.7%; in assay [5] it was 29%; in assay [6], 58.1%. Besides, the growth in assay [7] is 79.4%; in assay [8], 82.2%.
In the case of `Clc1cccc(Nc2ncnc3ccc(-c4cncc(-n5cnnn5)c4)cc23)c1`, the growth in assay [1] is 44.8%; in assay [2], 44.9%; in assay [3], 89.8%; in assay [4], 96.8%; in assay [5], 67.7%; in assay [6], 38.1%. Besides, the growth is 93.6% in assay [7] and 91.4% in assay [8].
As for `N#CC(Cc1cccc2ccccc12)c1cc2ccccc2[nH]1` (configuration not stated), the growth was 83.8% in assay [1]; 90.1% in assay [2]; 102% in assay [3]; 89.3% in assay [4]; 82.5% in assay [5]; 83.7% in assay [6]. Moreover, the growth in assay [7] was 99.2%; in assay [8] it was 88%.
Turning to `N#C/C(=C\c1ccc(Br)cc1)n1nnc2c(F)cccc21`, the growth in assay [1] was 14.2%; in assay [2], 12%; in assay [3] it was -26.8% (active); in assay [4] it was -22.1% (active); in assay [5] it was 12.7%; in assay [6], -27.5% (active). Further, the growth in assay [7] is -38.4% (active); in assay [8], 4.37% (active).
Regarding `C=C1C(=O)O[C@H]2[C@H]1CC/C(CNS(=O)(=O)c1ccc3ccccc3c1)=C\CC[C@@]1(C)O[C@@H]21`, the growth is -67.4% (active) in assay [1]; -9.57% (active) in assay [2]; 0.587% (active) in assay [3]; -29.8% (active) in assay [4]; -56.9% (active) in assay [5]; -87.2% (active) in assay [6]. For the same compound, the growth in assay [7] is -57.7% (active); in assay [8], 64.8%.
On to `CCCN1C(=O)/C(=c2\sc3n(c2=O)C2C(NN=3)N(CC)C(=O)N2CC)c2ccccc21` (configuration not stated), for which the growth in assay [1] is 27.8%; in assay [2] it was 20.8%; in assay [3], -21.2% (active); in assay [4], 24.9%; in assay [5], 9.94% (active); in assay [6], 7.6% (active). Besides, the growth in assay [7] is 15.5%; in assay [8] it was 20%.
For the compound `C#CCn1cnc2cnc(Nc3cccc(NC(=O)CCl)c3)nc21`, the growth in assay [1] was 5.42% [6.25 µM] (active); in assay [2], 3.26% [6.25 µM] (active); in assay [3], -19.6% [6.25 µM] (active); in assay [4] it was 0.405% [6.25 µM] (active); in assay [5], -6.48% [6.25 µM] (active); in assay [6], -30.2% [6.25 µM] (active). Also, the growth in assay [7] was -11.4% [6.25 µM] (active); in assay [8], -2.39% [6.25 µM] (active).
In the case of `O=C1C(Nc2ccc(Cl)cc2)=C(I)C(=O)c2ncccc21`, the growth is -34.2% (active) in assay [1]; 53.3% in assay [2]; -80.5% (active) in assay [3]; -27% (active) in assay [4]; -34.3% (active) in assay [5]; -57.3% (active) in assay [6]. Besides, the growth was 79.5% in assay [7] and 39.8% in assay [8].
On to `Nc1ccc(S(=O)(=O)c2ccc(N)cc2)cc1`, for which the growth was 104% and 100% in assay [1]; 104% and 110% in assay [2]; 94.6% in assay [3]; 108% and 92.5% in assay [4]; 99.5% and 104% in assay [5]; 107% and 94.9% in assay [6]. The growth was 98% and 108% in assay [7]; 106% and 109% in assay [8].
Take `COc1ccc(NC(=O)Nc2ccccc2CNc2nc(Nc3ccc(OCCN4CCCC4)cc3)ncc2Cl)cc1`: the growth is 27.2% in assay [1]; 32% in assay [2]; -70.9% (active) in assay [3]; 2.1% (active) in assay [4]; -60.5% (active) in assay [5]; -20.1% (active) in assay [6]. Also, the growth in assay [7] was 16.3%; in assay [8] it was 0.945% (active).
With `COc1ccc(Oc2nc(Nc3ccc(N4CCOCC4)cc3)ncc2NC(=O)c2cccc(C(F)(F)F)c2)cc1`, the growth in assay [1] is 76.5%; in assay [2], 96.9%; in assay [3], 98.2%; in assay [4] it was 87.1%; in assay [5], 79.3%; in assay [6], 70.2%. Moreover, the values for the growth in assay [7] and in assay [8] were 75.9% and 59.3%, respectively.
Turning to `C=C1CCC2C3(C)COC(c4ccc(NC(C)=O)cc4)OC3CCC2(C)C1C/C=C1/C(=O)OCC1O` (configuration not stated), the growth in assay [1] was 29.4%; in assay [2], 59.8%; in assay [3], 60.5%; in assay [4], 77.3%; in assay [5] it was 42.5%; in assay [6] it was 34.1%. Moreover, the growth in assay [7] is 59.1%; in assay [8], 51.7%.
`CC1=C2[C@@H](CC1)[C@]1(C)O[C@@](C(C)C)(C[C@H]1OC(=O)CO)[C@H]2OC(=O)C1CC1c1ccccc1` (some centres not stated): the growth in assay [1] was 41.5%; in assay [2], 88.8%; in assay [3] it was 96.7%; in assay [4], 84.6%; in assay [5], 75.1%; in assay [6], 89%. Further, the growth was 82.9% in assay [7] and 73.9% in assay [8].
As for `CCCCCCCCCCCCCCCC(=O)O[C@@H]1[C@@H](O)[C@@H](O)C([C@H](NC(=O)[C@@H]2C[C@@H](CCC)CN2C)[C@H](C)Cl)O[C@@H]1SC` (some centres not stated), the growth in assay [1] was 96.1%; in assay [2], 99.4%; in assay [3], 107%; in assay [4], 114%; in assay [5] it was 102%; in assay [6] it was 103%. The figures for the growth in assay [7] and in assay [8] were 115% and 101%, respectively.
For the compound `CCOC(=O)c1ccc(Nc2ncnc3c2cnn3-c2cccc(F)c2)cc1`, the growth in assay [1] is 100%; in assay [2], 100%; in assay [3], 103%; in assay [4], 99.8%; in assay [5], 95%; in assay [6], 99.3%. Also, the values for the growth in assay [7] and in assay [8] were 104% and 99.3%, respectively.
On to `COc1ccc2c(c1)c(-c1nc(-c3c[nH]c4c(Cl)nccc34)cs1)cn2C`, for which the growth in assay [1] is -4.46% (active); in assay [2], 98.8%; in assay [3] it was 98.3%; in assay [4], 103%; in assay [5], 8.44% (active); in assay [6], 92.7%. For the same compound, the results for the growth in assay [7] and in assay [8] were 74.6% and 30.8%, respectively.
`Oc1ccccc1C=Nc1ccc(N2CCN(c3ccccc3)CC2)cc1`: the growth in assay [1] was 81.7%; in assay [2], 54.8%; in assay [3], 96.5%; in assay [4] it was 110%; in assay [5], 84%; in assay [6] it was 87.1%. Moreover, the growth in assay [7] was 90.2%; in assay [8], 103%.
Take `COC(=O)c1[nH]nc(OC)c1C1(C(C#N)c2nc3ccccc3s2)CCCc2ccccc21` (configuration not stated): the growth in assay [1] is 84.1%; in assay [2] it was 88.2%; in assay [3] it was 104%; in assay [4], 104%; in assay [5], 84.8%; in assay [6], 104%. Moreover, the growth in assay [7] was 102%; in assay [8], 97%.
With `COc1cc(/C=C/C(=O)c2ccc(NC(=O)CSc3nnc(-c4cc(-c5ccccc5)nc5ccccc45)n3-c3ccccc3)cc2)cc(OC)c1OC`, the growth is 73% in assay [1]; 90.7% in assay [2]; 92.2% in assay [3]; 90.5% in assay [4]; 74.3% in assay [5]; 79% in assay [6]. Moreover, the figures for the growth in assay [7] and in assay [8] were 88.3% and 63.5%, respectively.
